Results reported in PubChem BioAssay AID1159580 (chemical genetic matrix, 2015).
In all, about 5,500 compounds went through this assay and about 2,000 (36%) were called active. Inconclusive results (about 18%) are left out. Rule as the data show it: active = normalized growth mostly below about 0.91 (no sharp cut-off); inconclusive = no clear call, values can overlap the other calls; inactive = mostly above about 0.92. This is one part of the list.

Assay: chemical genetic growth profiling, strain panel (AID 1159580);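 also: tested at 20 µM; growth read once vehicle control cultures reached saturation at 30 °C; 1 = growth at the plate median or of vehicle wells; lower values mean less growth of the strain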
Conditions: S. cerevisiae deletion strains, growth OD
[1] = locus YHR030C, strain SLT2, hits give low values

Measured: normalized growth

O=P1(NCCCl)OCCCN1CCCl (configuration not stated)
inactive: locus YAL021C, strain ccr4, hits give low values 0.964 | locus YAL026C, strain drs2, hits give low values 0.991 | locus YAL030W, strain snc1, hits give low values 0.992 | locus YBL061C, strain skt5, hits give low values 0.993 | locus YBR009C, strain hhf1, hits give low values 1.01 | locus YBR023C, strain chs3, hits give low values 0.987 | locus YBR171W, strain sec66, hits give low values 0.98 | locus YBR231C, strain swc5, hits give low values 1 | locus YBR279W, strain paf1, hits give low values 0.997 | locus YCL011C, strain gbp2, hits give low values 0.975 | locus YCL016C, strain dcc1, hits give low values 0.992 | locus YCL061C, strain MRC1, hits give low values 0.987 | locus YCL069W, strain vba3, hits give low values 0.989 | locus YCR088W, strain abp1, hits give low values 0.971 | locus YDL005C, strain med2, hits give low values 0.995 | locus YDL040C, strain nat1, hits give low values 0.987 | locus YDR001C, strain nth1, hits give low values 0.985 | locus YDR069C, strain doa4, hits give low values 0.995 | locus YDR137W, strain rgp1, hits give low values 0.988 | locus YDR159W, strain sac3, hits give low values 0.982 | locus YDR195W, strain ref2 0.985 | locus YDR297W, strain sur2, hits give low values 0.99 | locus YDR334W, strain swr1, hits give low values 0.969 | locus YDR335W, strain msn5, hits give low values 0.976 | locus YDR392W, strain spt3, hits give low values 1.01 | locus YEL003W, strain gim4, hits give low values 0.983 | locus YEL037C, strain rad23, hits give low values 0.95 | locus YEL061C, strain CIN8 (second series), hits give low values 0.977 | locus YER015W, strain faa2, hits give low values 0.99 | locus YER016W, strain bim1, hits give low values 0.986 | locus YER111C, strain swi4, hits give low values 1 | locus YER155C, strain BEM2 (second series), hits give low values 1.01 | locus YFR010W, strain ubp6, hits give low values 0.96 | locus YGL167C, strain pmr1, hits give low values 0.992 | locus YGL173C, strain kem1, hits give low values 0.984 | locus YGL227W, strain vid30, hits give low values 0.993 | locus YGL240W, strain doc1, hits give low values 1.02 | locus YGL253W, strain hxk2, hits give low values 0.986 | locus YHR013C, strain ard1, hits give low values 0.996 | locus YHR027C, strain rpn1, hits give low values 0.981 | [1] 0.967 | locus YHR079C, strain IRE1, hits give low values 0.971 | locus YHR142W, strain chs7, hits give low values 0.943 | locus YJL092W, strain hpr5, hits give low values 0.975 | locus YJL095W, strain BCK1 (second series), hits give low values 0.995 | locus YJL095W, strain BCK1, hits give low values 0.989 | locus YJL115W, strain asf1, hits give low values 0.971 | locus YJL129C, strain trk1, hits give low values 0.97 | locus YJL154C, strain vps35, hits give low values 0.992 | locus YJL164C, strain tpk1, hits give low values 0.979 | locus YJL166W, strain qcr8, hits give low values 0.998 | locus YJL187C, strain SWE1, hits give low values 0.99 | locus YJR066W, strain TOR1, hits give low values 0.921 | locus YKL160W, strain elf1, hits give low values 0.986 | locus YKR026C, strain gcn3, hits give low values 0.971 | locus YKR091W, strain srl3, hits give low values 0.99 | locus YLL001W, strain dnm1, hits give low values 0.968 | locus YLL026W, hits give low values 1 | locus YLL041C, strain sdh2, hits give low values 0.987 | locus YLR027C, strain aat2, hits give low values 0.988 | locus YLR113W, strain HOG1, hits give low values 1 | locus YLR221C, strain rsa3, hits give low values 0.981 | locus YLR258W, strain gsy2, hits give low values 0.996 | locus YLR262C, strain YPT6 (second series), hits give low values 1.01 | locus YLR320W, strain mms22, hits give low values 1.01 | locus YLR342W, strain FKS1, hits give low values 0.99 | locus YLR357W, strain rsc2, hits give low values 0.991 | locus YLR370C, strain arc18, hits give low values 0.986 | locus YLR384C, strain iki3, hits give low values 0.981 | locus YML120C, strain ndi1, hits give low values 0.968 | locus YMR058W, strain fet3, hits give low values 0.982 | locus YMR125W, strain sto1, hits give low values 0.992 | locus YMR129W, hits give low values 0.983 | locus YMR205C, strain PFK2, hits give low values 1.01 | locus YMR231W, strain pep5, hits give low values 0.992 | locus YNL071W, strain lat1, hits give low values 0.996 | locus YNL183C, strain NPR1, hits give low values 0.93 | locus YNL209W, strain ssb2, hits give low values 0.991 | locus YNL248C, strain rpa49, hits give low values 0.946 | locus YNL322C, strain KRE1 (second series), hits give low values 0.986 | locus YNR049C, strain mso1, hits give low values 0.985 | locus YOR001W, strain rrp6, hits give low values 0.973 | locus YOR070C, strain gyp1, hits give low values 0.993 | locus YOR080W, strain dia2, hits give low values 0.987 | locus YOR083W, strain WHI5, hits give low values 0.981 | locus YOR106W, strain vam3, hits give low values 0.982 | locus YOR231W, strain MKK1, hits give low values 0.968 | locus YOR265W, strain rbl2, hits give low values 0.99 | locus YOR270C, strain vph1, hits give low values 0.922 | locus YOR290C, strain snf2, hits give low values 0.994 | locus YPL051W, strain arl3, hits give low values 0.999 | locus YPL078C, strain atp4, hits give low values 0.978 | locus YPL106C, strain sse1, hits give low values 0.997 | locus YPL240C, strain hsp82, hits give low values 0.986 | locus YPL256C, strain CLN2, hits give low values 0.95

Cc1ccc(-c2nn[nH]n2)cc1Cl
inactive: locus YAL013W, strain DEP1, hits give low values 0.965 | locus YBR229C, strain ROT2, hits give low values 0.963 | locus YDL101C, strain DUN1, hits give low values 0.985 | locus YDL134C, strain PPH21, hits give low values 0.997 | locus YDR150W, strain NUM1, hits give low values 0.935 | locus YEL061C, strain CIN8, hits give low values 0.983 | locus YGR078C, strain PAC10, hits give low values 0.967 | locus YGR229C, strain SMI1, hits give low values 0.984 | [1] 1 | locus YHR087W, strain rtc3, hits give low values 0.975 | locus YJR043C, strain POL32, hits give low values 0.932 | locus YJR075W, strain HOC1, hits give low values 0.966 | locus YLR039C, strain RIC1, hits give low values 1 | locus YLR058C, strain SHM2 (second series), hits give low values 0.962 | locus YLR085C, strain ARP6, hits give low values 1 | locus YLR262C, strain YPT6, hits give low values 1 | locus YML094W, strain GIM5, hits give low values 1 | locus YMR219W, strain ESC1, hits give low values 0.97 | locus YMR263W, strain SAP30, hits give low values 0.933 | locus YNL153C, strain GIM3, hits give low values 0.969 | locus YNL298W, strain CLA4 (second series), hits give low values 1.02 | locus YNL322C, strain KRE1, hits give low values 0.947 | locus YNR030W, strain Alg12, hits give low values 1 | locus YOL006C, strain TOP1, hits give low values 1.07 | locus YPL055C, strain LGE1, hits give low values 0.944 | locus YPL241C, strain CIN2, hits give low values 1.12 | locus YPR135W, strain CTF4, hits give low values 1.03
